Measured values reported in PubChem BioAssay AID651612 (The Scripps Research Institute Molecular Screening Center, 2012).
Out of some 2,200 compounds screened, about 1,500 (68%) were called active. No stated cut-off is given here; in the data, active means inhibition above about 23%; inactive means the rest. So high a share suggests a set chosen from earlier hits. A selection follows.

The compounds below were run against Perilipin-5 (Homo sapiens) + 1-acylglycerol-3-phosphate O-acyltransferase ABHD5 (Homo sapiens) (UniProt Q00G26+Q8WTS1) (assay: blockers of ABHD5 binding to perilipin-5 – biochemical, luminescence, confirmation (AID 651612;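 further: 0% = DMSO vehicle wells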)). Conditions: biochemical ABHD5-PLIN5 interaction, at 4 µM, hits give high values.
Sequence of Perilipin-5 (Homo sapiens) + 1-acylglycerol-3-phosphate O-acyltransferase ABHD5 (Homo sapiens) (Q00G26 whole entry, looked up): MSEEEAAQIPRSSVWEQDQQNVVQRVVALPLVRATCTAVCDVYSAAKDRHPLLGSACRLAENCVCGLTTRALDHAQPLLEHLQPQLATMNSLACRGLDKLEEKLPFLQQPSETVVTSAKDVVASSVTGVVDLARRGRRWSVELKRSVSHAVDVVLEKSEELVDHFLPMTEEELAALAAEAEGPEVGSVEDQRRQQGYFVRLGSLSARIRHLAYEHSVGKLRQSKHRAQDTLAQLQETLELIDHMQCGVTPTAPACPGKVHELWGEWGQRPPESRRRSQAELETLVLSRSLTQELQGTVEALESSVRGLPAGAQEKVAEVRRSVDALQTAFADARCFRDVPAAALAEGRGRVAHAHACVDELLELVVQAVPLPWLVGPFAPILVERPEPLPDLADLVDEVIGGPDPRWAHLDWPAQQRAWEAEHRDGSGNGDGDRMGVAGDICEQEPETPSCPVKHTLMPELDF
Sequence of Perilipin-5 (Homo sapiens) + 1-acylglycerol-3-phosphate O-acyltransferase ABHD5 (Homo sapiens) (Q8WTS1 whole entry, looked up): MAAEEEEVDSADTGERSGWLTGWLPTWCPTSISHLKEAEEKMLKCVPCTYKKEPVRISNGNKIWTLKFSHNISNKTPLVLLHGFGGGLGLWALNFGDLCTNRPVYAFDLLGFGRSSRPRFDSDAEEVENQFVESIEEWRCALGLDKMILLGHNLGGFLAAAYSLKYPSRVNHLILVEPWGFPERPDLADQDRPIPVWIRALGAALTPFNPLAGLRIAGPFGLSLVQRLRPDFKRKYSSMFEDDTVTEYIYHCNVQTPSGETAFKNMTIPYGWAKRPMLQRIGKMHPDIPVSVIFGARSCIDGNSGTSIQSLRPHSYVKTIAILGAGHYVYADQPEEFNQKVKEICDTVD

inhibition, active:
Cc1cc(-c2n[nH]c(=S)n2/N=C/C(Br)=C/c2ccccc2)n[nH]1 63%
Cc1cccc(C=CC(=O)c2ccc(Cl)cc2)c1 84.9%
c1ccc(CCC2=NCCn3cccc32)cc1 28.8%
Cc1nnnn1/C(=C\c1ccccc1)C(=O)OCC(=O)N1CC2(C)CC1CC(C)(C)C2 (stereo unspecified) 54.9%
Cc1ccc(CS(=O)(=O)c2ncc(Cl)c(C(=O)Nc3nnc(C)s3)n2)cc1 79.9%
Cc1csc(NC(=O)NC2(C(F)(F)F)Oc3ccccc3O2)n1 92.4%
CC1=CC(C)(C)Nc2ccc(OC(=O)CN3C(=O)C4CCCCC4C3=O)cc21 (stereo unspecified) 83.2%
COC(C/C=C/C(=O)[C@@H](C)OCc1ccccc1)OC 41.6%
CCOC(=O)C(=Cc1ccccc1)C(=O)c1ccccc1 98.5%
COc1ccc(/C=C/C(=O)c2ccc(NS(=O)(=O)c3ccc(C)cc3)cc2)cc1O 55.4%
O=C(CCN1CCc2ccccc2C(O)(c2ccccc2)C1)c1ccc2c(c1)OCCO2 (stereo unspecified) 51.6%
CC(C)(C)C1C/C(=C/c2ccco2)C(=O)/C(=C/c2ccco2)C1 (stereo unspecified) 77.8%
CN1CCC[C@@H]1CCO[C@](C)(c1ccccc1)c1ccc(Cl)cc1 27.9%
Cc1ccc(Cc2c(-c3ccco3)nc3ccc(Cl)cn23)cc1 32.4%
C=C1C(=O)[C@]23C[C@H]1CCC2[C@@]1(C)C(C[C@@H]3O)[C@](C)(C(=O)O)CC[C@@H]1O (stereo partly specified) 34.6%
O=C1C=CC(=O)N1c1ccc(N2CCCCC2)cc1 36.2%
C=C(C)C(=O)O[C@H]1C/C(C)=C\C(=O)/C=C(\C)[C@H](O)[C@@H]2OC(=O)C(=C)[C@@H]21 45.7%
COC(=O)/C=C\C(=O)Nc1cccc([N+](=O)[O-])c1 83.5%
Cc1[nH]c(=O)c(C(=O)/C=C/c2ccccc2)c2c1CCCC2 56.5%
O=C(/C=C(O)/C=C/c1ccc(O)cc1)/C=C/c1ccc(O)cc1 63.4%
COCCN(CCOC)c1nc(N)c2c(N)nc3c(c2c1C#N)CC(=O)N3Cc1ccc(Cl)cc1 32.1%
CC(=O)Nc1ccc(C=CC(=O)c2ccc([N+](=O)[O-])cc2)cc1 84.1%
O=[N+]([O-])c1c(NCCO)cc(Sc2nc3ccccc3s2)c2nonc12 51.7%
Cc1cccc(C)c1NC(=O)C(c1ccc(C(F)(F)F)cc1)n1c(=O)c(-c2ccco2)nc2ccccc21 (stereo unspecified) 80.6%
COc1ccccc1-n1nnnc1S(=O)(=O)Cc1ccc(Cl)cc1 49.7%
Cc1cccc(C)c1NC(=O)C(Cl)C(=O)c1ccccc1 (stereo unspecified) 68.9%
O=c1[nH]c(/C=C\c2cccc(C(F)(F)F)c2)nc(O)c1[N+](=O)[O-] 83.9%
O=C(/C=C/c1ccc(Cl)c([N+](=O)[O-])c1)c1ccc(O)cc1 90.2%
COc1ccc2c(c1)c(=Cc1ccc(N(C)C)cc1)c1cc(-c3ccccc3)[n+](C)n12 28.5%
CCCCOC(=O)CNc1nnc(SCC(=O)OCC)[nH]c1=O 69.3%
O=C(NC1CCCCC1)C(c1cc2ccccc2o1)n1c(=O)c(-c2ccco2)nc2ccccc21 (stereo unspecified) 80.4%
Cn1sc(=O)c2cc(S(=O)(=O)NC3CC3)ccc21 34.2%
CC1(C)CCSC(/C=C/c2ccccc2)=N1 77.3%
O=C1C(Cl)=C(Oc2ccccc2)C(=O)c2ccccc21 85.3%
Cc1cc(C)nc(S/C=C/C(=O)c2ccccc2)n1 96.8%
O=C1/C(=C\c2ccc(O)cc2)CCC1CNc1ccc(Cl)cc1 (stereo unspecified) 25.6%
O=C(/C=C/c1ccc(Cl)cc1Cl)c1cccnc1 98.6%
CCN1CCC(O)(/C=C/c2ccc(C)cc2)C(C(=O)/C=C/c2ccc(C)cc2)C1 (stereo unspecified) 90.5%
CCOC(=O)C(=Cc1ccccc1OC)C(=O)OCC 60.3%
O=C(Nc1ccccc1)c1nnsc1S(=O)(=O)c1ccc(Cl)cc1 64.1%
Cc1ccc(NC(=O)Cn2sc3ccccc3c2=O)cc1 74%
N#Cc1ccc(C(C(=O)NCc2ccccc2)n2c(=O)c(-c3ccco3)nc3ccccc32)cc1 (stereo unspecified) 91.9%
O=C(N/N=C/C=C/c1ccco1)c1cccs1 40.2%
O=C(O)c1ccc2c(c1)C(=O)N(c1ccc(/C=C/C(=O)c3ccccc3)cc1)C2=O 94.7%
CCC(C(=O)OCCN(CC)CC)c1ccccc1 (stereo unspecified) 79.4%
O=C(NNc1c2ccccc2nc2ccccc12)c1cc2ccccc2cc1O 35.2%
Cc1ccc(NC(=O)c2cc(-c3ccc(C)o3)nc3ccccc23)nc1 24%
Cc1cc(C)c(NC(=O)C[N+](C)(C)CC(O)COc2cccc3ccccc23)c(C)c1 (stereo unspecified) 22.2%
O=[N+]([O-])/C=C/c1ccc2c(ccn2Cc2ccccc2)c1 103%
CCn1c(SC)nc(O)c(C(c2ccc(OC)c(O)c2)c2c(O)nc(SC)n(CC)c2=O)c1=O 62%
O=C(CCl)Nc1ccc(Sc2ccc(NC(=O)CCl)cc2)cc1 40.2%
COc1ccc(CNC(=O)/C(C#N)=C/c2cccc(OC)c2OC)cc1 56.6%
Cc1ccc(-n2nc(-c3ccco3)cc2C(=O)NCc2cccnc2)cc1 38.1%
O=C(/C(=C/c1cccc(Cl)c1)c1nc2ccccc2[nH]1)c1ccccc1 98.9%
O=C(Nc1ccccc1Cl)/C(Cl)=C(\Cl)S(=O)c1ccccc1 (stereo unspecified) 101%
Cc1cccc(CS(=O)(=O)c2ncc(Cl)c(C(=O)Nc3ccc(F)cc3)n2)c1 82.7%
Cc1ccc2nc(-c3ccco3)c(Cc3cccc(Cl)c3)n2c1 26.5%
Cc1ccc(SC(CC(=O)c2ccc(C(C)(C)C)cc2)C(=O)O)cc1 (stereo unspecified) 36.4%
O=C(Nc1nc(-c2ccco2)c(-c2ccco2)s1)c1ccco1 60.6%
COc1ccc2c(c1OC)C(=O)OC2Nc1nc(-c2ccccc2)cs1 (stereo unspecified) 61.3%
O=C1/C(=C\c2ccc([N+](=O)[O-])cc2)CS(=O)(=O)C/C1=C/c1ccc([N+](=O)[O-])cc1 103%
O=C1C=C(c2ccc(Cl)cc2)C(=O)N1Nc1ccccc1 102%
COc1ccc(-c2cc(C(F)(F)F)nc(S(C)(=O)=O)n2)cc1OC 52.6%
N#Cc1ccccc1S(=O)(=O)N1CCN(Cc2c(O)ccc3ccccc23)CC1 53%
COc1ccc(C(C[N+](=O)[O-])n2nc(C)cc2C)cc1 (stereo unspecified) 62.2%
C[C@@H]1C[C@@H]2O[C@H]2/C=C\C=C\C(=O)Cc2c(Cl)c(O)cc(O)c2C(=O)O1 53.1%
Cc1cccc(NC(=O)c2nc(S(=O)(=O)Cc3ccccc3)ncc2Cl)c1 90.7%
CCN(CCCNC(=O)c1ccc2c(c1)NC(=O)CN2C)c1cccc(C)c1 50.9%
CSc1nnc(NC(=O)c2nc(S(=O)(=O)Cc3ccc(C)cc3)ncc2Cl)s1 79.6%
Cc1cccc(C)c1NC(=O)C(c1cccc2ccccc12)n1c(=O)c(-c2ccco2)nc2ccccc21 (stereo unspecified) 53%
Cc1nc(-c2ccccc2)sc1C(=O)/C=C/c1ccccc1 81.5%

inhibition, inactive:
COc1ccc2sc(-c3ccccc3OC)c(-c3ccc(OCCN4CCCC4)cc3)c2c1 15.5%
CC1(C(=O)NCc2cccc3ccccc23)CCN1Cc1ccc(-c2ccccc2)o1 (stereo unspecified) 16.1%
CC1=CC(C)(C)Nc2ccc(OC(=O)C(Cc3ccccc3)N3C(=O)C4CCCCC4C3=O)cc21 (stereo unspecified) -3.56%
CC(=O)c1ccc(NC(=O)CCc2nnc3ccc(NCc4ccco4)nn23)cc1 9.27%
COc1ccc(-n2cc(CNC3CCOCC3)c(-c3cccc(F)c3)n2)cc1 2.9%
O=C(NCCOCc1ccc(Cl)cc1)c1ncn[nH]1 6.41%
COC(=O)c1cnn2c(C(F)(F)F)cc(-c3ccco3)nc12 14%
COc1cccc2sc(N(CCCN(C)C)C(=O)C(c3ccccc3)c3ccccc3)nc12 18.3%
C[C@@H](CN1CCC[C@H]1CN1C(N)=NC[C@@H]1Cc1ccccc1)N1C[C@@H](Cc2ccccc2)N(CCCC2CCCC2)C1=N 11.3%
Cc1ccn(C(CC(=O)c2ccc(Br)cc2)C(=O)O)n1 (stereo unspecified) 6%
O=C(c1cccnc1)N(c1cc2sc(=O)oc2c2ccccc12)S(=O)(=O)c1ccccc1 -3.41%
O=C(Cn1nc(CNc2ccc(Cl)cc2)[n+]2c1CCCCC2)c1ccc(Cl)cc1 19.8%
Nc1cccc(OCCCCCOc2cccc(N)c2)c1 3.48%
Cc1c(CCOC(=O)CC23CC4CC(CC(C)(C4)C2)C3)sc[n+]1Cc1ccc([N+](=O)[O-])cc1 16.8%
CCN(CC)CCN(C(=O)c1ccc2c(c1)CCCC2)c1nc2c(OC)cccc2s1 7.79%
CC(=O)N(c1ccc2oc(=O)sc2c1)S(=O)(=O)c1ccc(C)cc1 -52.7%
CCN1/C(=C\c2ccc3ccccc3[n+]2CC)Sc2cc(C)ccc21 16.8%
COc1ccccc1C1/C(=C(/O)c2ccc(C)cc2)C(=O)C(=O)N1Cc1ccco1 (stereo unspecified) 2.17%
CCCOc1ccc(C(=O)C(CCC(CNCC)C(=O)c2ccc(OCCC)cc2)CNCC)cc1 (stereo unspecified) 19.7%
O=c1[nH][nH]c2c1[C@H](c1ccc(Cl)cc1)O[C@H](CCc1ccccc1)C2 2.53%
Cc1cccc(NC(=O)c2ccc3nsnc3c2)c1C 2.22%
COC(=O)c1nc(NC(=O)c2ccc(C(C)(C)C)cc2)n[nH]1 10.3%
CC1(Oc2ccccc2-c2ccno2)CCN(Cc2ccc(-c3ccccc3)o2)C1 (stereo unspecified) 16.2%
COc1ccc(CCNC(=O)c2nnc(CS(=O)(=O)c3ccccc3)o2)cc1OC 6.71%
O=C(NNc1ccccn1)c1ccc(Cl)nc1 2.34%
OC(CNCC1CCCO1)Cn1c2ccc(Br)cc2c2cc(Br)ccc21 (stereo unspecified) 12.6%
CCc1ccc(NC(=O)CSc2nnc(-c3cnccn3)n2Cc2ccco2)cc1 19.6%
CCS(=O)(=O)Nc1ccc(C2=NN(S(=O)(=O)c3ccc(F)cc3)C(c3ccco3)C2)cc1 (stereo unspecified) 10.4%
COc1ccc(N/C=C(\C2OC(=O)c3ccccc32)[N+](=O)[O-])cc1 (stereo unspecified) 9.16%
NC(=O)c1nsc(C(=O)N(CC(=O)NCc2ccc(F)cc2)Cc2ccco2)c1N 4.49%
CN(C)CCCNC(=O)/C=C/c1ccc(OCc2c(F)cccc2Cl)cc1 10.8%
COC(=O)C1(C)NC(c2ccccc2OC)C2C(=O)N(c3ccccc3)C(=O)C21 (stereo unspecified) -5.37%
CC1Cc2ccccc2N1CC(=O)Nc1ccc(S(N)(=O)=O)cc1 (stereo unspecified) 7.58%
Cc1cc2c(c(=O)n1Cc1ccco1)C(c1ccccc1)C(C#N)=C(N)O2 (stereo unspecified) 19%
Cc1nc2sc(C(c3ccco3)N3CCOCC3)c(O)n2n1 (stereo unspecified) 5.85%
